# Data published in PubChem BioAssay (NCATS).
# Results filed as inconclusive are left out. Where a call stands in place of a potency, no number is given. The source made the active and inactive calls. Calls come from the whole dose curve; as a rule, active = well fitted curve in the direction sought with a large enough effect; inconclusive = small, poorly fitted or top-dose-only effect, or another doubt; inactive = no such curve, though single readings can be large; an effect the other way counts as inactive or inconclusive. Peptide text beside a SMILES is read from it. * marks the point of attachment. Hexanoyl = CCCCCC(=O)*
# How the values were obtained:
# [1] = OV-KATE Cancer Cell Toxicity qHTS against the NCATS CANVASS Library (AID 1347345)
# Outline: (§1)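 1000 cells/well seeded and rested 4 h at 37 °C before pin transfer of compounds in an 11-pnt series. Exposure 72 h at 37 °C/5% CO2; viability by CellTiter-Glo luminescence after 15 min at room temperature.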
# [2] = HPAF-II Cancer Cell Toxicity qHTS against the NCATS CANVASS Library (AID 1347346); note: series mostly up to about 38 µM; nearly all actives have a fitted effect of over 55% in size
# Outline: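 Cytotoxicity read-out was CellTiter-Glo luminescence after 72 h at 37 degrees C exposure of HPAF-II cells (1000/well) to compounds in an 11-point titration.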
# [3] = UWB1.289 Cancer Cell Toxicity qHTS against the NCATS CANVASS Library (AID 1347347); note: nearly all actives have a fitted effect of over 60% in size
# Outline: as §1
# [4] = Panc-1005 Cancer Cell Toxicity qHTS against the NCATS CANVASS Library (AID 1347349); note: series mostly up to about 38 µM; nearly all actives have a fitted effect of over 60% in size
# Outline: as §1
# [5] = SW1088 Cancer Cell Toxicity qHTS against the NCATS CANVASS Library (AID 1347350); note: nearly all actives have a fitted effect of over 75% in size
# Outline: as §1
# [6] = U-118MG Cancer Cell Toxicity qHTS against the NCATS CANVASS Library (AID 1347351)
# Outline: as §1
# [7] = A2780 Cisplatin Sensitive Ovarian Cancer Cell Toxicity qHTS against the NCATS CANVASS Library (AID 1347353); note: nearly all actives have a fitted effect of over 60% in size
# Outline: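 Cisplatin-sensitive A2780 ovarian cells (750/well) received compound in 11 concentrations, and were incubated 72 h at 37 °C. ATP content was measured by ATPLite luminescence; bortezomib served as control.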
# [8] = UWB1.289-WTBRCA1 Cancer Cell Toxicity qHTS against the NCATS CANVASS Library (AID 1347354)
# Outline: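 Toxicity was measured as CellTiter-Glo luminescence after 72 h exposure to an 11-point compound series. Compound was added to 1000 cells/well 4 h after seeding.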
# [9] = HPAF-II 24hr Apoptosis Induction qHTS against the NCATS CANVASS Library (AID 1347356)
# Outline: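 Caspase-Glo 3/7 luminescence, read after 15 min room-temperature development, measures apoptosis in HPAF-II cells treated 24 h at 37 degrees C with an 11-point concentration series; 500 cells/well; doxorubicin control.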
# [10] = SDT Cancer Cell Toxicity qHTS against the NCATS CANVASS Library (AID 1347365); note: nearly all actives have a fitted effect of over 60% in size
# Outline: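 Cytotoxicity taken from CellTiterGlo ATP luminescence after 72 hr at 37C, 5% CO2. Canine glioma line SDT, 500 cells/well, treated at 11 concentrations; bortezomib dose series as control.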
# [11] = G06 Cancer Cell Toxicity qHTS against the NCATS CANVASS Library (AID 1347368); note: nearly all actives have a fitted effect of over 60% in size
# Outline: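 Viability measured by CellTiterGlo ATP luminescence after 72 hr at 37C, 5% CO2. Canine G06 glioma cells plated at 500/well. Compounds tested as 11-point qHTS titrations.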
# [12] = DH5-alpha competent E. coli microbial cell viability qHTS against the NCATS CANVASS Library (AID 1347377); details: outcome: dose series up to 46.1 µM unless noted
# Outline: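 Bacterial viability as ATP-dependent luminescence (BacTiter-Glo), read after overnight 37 °C exposure of DH5-alpha competent E. coli to compounds in 11-point titration.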
# [13] = qHTS for Antimalaria activity screened against the NCATS CANVASS Library (AID 1347380);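 note: Plasmodium falciparum strain Dd2 asexual parasites grown in red blood cells; series mostly up to about 29 µM; nearly all actives have a fitted effect of over 40% in size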
# Outline: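 SYBR Green fluorescence at 485/535 nm was read 18 hr after lysis. This followed a 72 hr incubation at 37C in 5% O2, 5% CO2 of Dd2-infected erythrocytes (0.3% parasitemia, 2.5% final hematocrit) with compounds titrated over 11 concentrations.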
# [14] = qHTS assay for small molecule disruptors of mitochondrial membrane potential screened against the NCATS CANVASS Library (AID 1347389)
# Outline: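 Mitochondrial membrane potential in HepG2: 1 h compound treatment (11-point concentration series), 30 min m-MPI dye at 37C, then dual fluorescence of J-aggregates (ex 540/em 590) and monomers (ex 490/em 535); lower red/green ratio indicates depolarization.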
# [15] = qHTS for activators of Nrf2/ARE signaling pathway screened against the NCATS CANVASS Library (AID 1347391); note: nearly all actives have a fitted effect of over 60% in size; note: potency is the fitted concentration of half-maximal effect
# Outline: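 Eleven-point qHTS, 16 h treatment of HepG2 cells carrying an ARE-driven beta-lactamase reporter; CCF4 ratio read (405 nm excitation, 460 and 530 nm emission), with CellTiter-Glo ATP luminescence for viability.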
# [16] = qHTS for inhibitors of ER calcium dysfunction: SERCaMP assay screened against the NCATS CANVASS Library (AID 1347393); note: nearly all actives have a fitted effect of over 40% in size; note: potency is the fitted concentration of half-maximal effect
# Outline: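 qHTS in SH-SY5Y reporter cells: 16 h compound pretreatment, 4 h thapsigargin, then secreted Gaussia luciferase measured by luminescence.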
# [17] = Vero-766 cells viability qHTS against the NCATS CANVASS Library: Counterscreen for Zika virus inhibition assay (AID 1347394)
# Outline: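 Uninfected Vero 766 (African green monkey) cells, 1000/well, attached overnight, then exposed 72 h at 37C to compounds (11-point qHTS). Viability read by CellTiter-Glo luminescence; media-only wells served as 100% inhibition.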
# [18] = qHTS for inhibitors of Wild type Zika virus screened against the NCATS CANVASS Library (AID 1347396);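 note: ATP luminescence of surviving cells so rescue from viral cell killing; series mostly up to about 46 µM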
# Outline: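 Vero 766 cells, 1000/well, o/n attach; cpds pin-transferred (11-pt qHTS); WT Zika added; 72 h, 37C, 5% CO2; CellTiter Glo lumi. Uninfected + vehicle = 100% inhibition.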
# [19] = MCF7 Cancer Cell Toxicity qHTS against the NCATS CANVASS Library (AID 1347369)
# Outline: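 MCF7, 500 cells/well; cpds 11-pt qHTS; 72 hr, 37C/5% CO2; CellTiterGlo ATP luminescence.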
# [20] = qHTS for Hypoxia signaling pathway (HIF-1) antagonists against the NCATS CANVASS Library (AID 1347374)
# Outline: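 Antagonism scored as loss of CoCl2-driven (60 uM stock added) HRE beta-lactamase signal, read by CCF4 FRET at 460/530 nm. Compounds were tested in an 11-point series on ME-180 reporter cells for 17 hrs at 37C, with parallel CellTiter-Glo cytotoxicity.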
Compound,Potency [1],Potency [2],Potency [3],Potency [4],Potency [5],Potency [6],Potency [7],Potency [8],outcome [9],Potency [10],Potency [11],outcome [12],Potency [13],Potency [14],Potency [15],Potency [16],Potency [17],outcome [18],Potency [19],Potency [20]
CN1CC[C@]23c4ccccc4N[C@H]1[C@]21CCN(C)[C@H]3Nc2ccccc21,inactive,inactive,inactive,inactive,inactive,inactive,inactive,inactive,inactive,inactive,inactive,inactive,inactive,inactive,inactive,inactive,inactive,inactive,,
CCCCCC(=O)N[C@@H](CC(C)C)C(=O)N[C@H](C=O)CCC(=O)O (Hexanoyl-Leu-Glu-aldehyde),inactive,inactive,inactive,inactive,inactive,inactive,inactive,inactive,,inactive,inactive,inactive,,inactive,inactive,inactive,inactive,inactive,inactive,inactive
COC(=O)[C@]1([C@H]2CCC(=O)O2)CC(=O)c2c(O)cc(C)cc2O1,inactive,inactive,inactive,inactive,inactive,inactive,inactive,inactive,inactive,inactive,inactive,inactive,,inactive,inactive,inactive,inactive,inactive,inactive,inactive
C[C@@]1(CCC(=O)Nc2c(O)ccc(C(=O)O)c2O)C(=O)C=C[C@]23C[C@H]4C[C@H](O[C@@]4(C)C2)C31 (stereo partly drawn),inactive,inactive,inactive,inactive,inactive,inactive,inactive,inactive,inactive,inactive,inactive,inactive,,inactive,inactive,inactive,inactive,inactive,,inactive
COC(=O)[C@@]12Oc3cccc(O)c3C(O)=C1C(=O)C[C@H](C)[C@H]2O,inactive,inactive,inactive,inactive,inactive,inactive,inactive,inactive,inactive,inactive,inactive,,inactive,inactive,,,inactive,inactive,,
C=C[C@]1(C)CC[C@@H]([C@H](C)C(=O)/C=C/C(C)(C)O)O1,inactive,inactive,,inactive,inactive,inactive,,inactive,inactive,,,inactive,inactive,inactive,16.6 µM (active),,inactive,inactive,inactive,inactive
CC(CCC[C@]1(C)C(=O)C=C[C@@]23C[C@]4(C)O[C@@H](C[C@@H]4[C@H]2O)C31)C(=O)O (stereo partly drawn),inactive,inactive,inactive,inactive,inactive,inactive,inactive,inactive,,inactive,inactive,inactive,,inactive,inactive,inactive,inactive,inactive,inactive,inactive
CC(C)=CCC[C@]1(C)[C@H]2CC(=O)[C@@]3(CO3)[C@@H]1C2,inactive,inactive,inactive,inactive,inactive,inactive,inactive,inactive,,inactive,inactive,inactive,,inactive,inactive,inactive,inactive,inactive,inactive,inactive
O=Cc1ccc2n1C[C@]1(OC2)O[C@H](CO)[C@@H](O)[C@@H]1O,inactive,inactive,inactive,inactive,inactive,inactive,inactive,inactive,inactive,inactive,inactive,,,inactive,inactive,inactive,inactive,inactive,,inactive
C=C[C@@]1(C)CC[C@@H]([C@H](C)C(C)=O)O1,inactive,inactive,inactive,inactive,inactive,inactive,inactive,inactive,inactive,inactive,inactive,inactive,,inactive,inactive,inactive,inactive,inactive,inactive,inactive
C/C=C/[C@H]1[C@H]2C(=O)c3c(O)c(C)c(O)c(C)c3[C@]1(C(=O)O)C(=O)C=C2C,inactive,inactive,inactive,inactive,inactive,inactive,inactive,inactive,inactive,inactive,inactive,inactive,inactive,inactive,inactive,inactive,inactive,inactive,inactive,inactive
CC(=O)c1c(C)cc2c(c1O)C(=O)c1c(O)cc(O)cc1C2=O,inactive,inactive,inactive,inactive,inactive,inactive,inactive,inactive,inactive,inactive,inactive,inactive,inactive,inactive,inactive,inactive,inactive,inactive,inactive,inactive
C=C[C@]1(C)CC[C@@H]([C@H](C)C(=O)CC=C(C)C)O1,inactive,inactive,inactive,inactive,inactive,inactive,inactive,inactive,inactive,inactive,inactive,inactive,inactive,inactive,inactive,,inactive,inactive,,inactive
CCC(C)=C1OC(=O)[C@H](C)[C@H](O)[C@H](Cc2cccnc2)NC(=O)C(NC(=O)c2ncccc2O)C(C)OC1=O (stereo partly drawn),inactive,inactive,inactive,inactive,inactive,inactive,inactive,inactive,,inactive,inactive,,inactive,inactive,inactive,,,inactive,inactive,
O=c1cc(-c2ccc(O)cc2)oc2cc(O)c([C@@H]3OC(CO)[C@H](O)[C@@H](O)[C@H]3O)c(O)c12 (stereo partly drawn),inactive,inactive,inactive,inactive,inactive,inactive,inactive,inactive,,inactive,inactive,inactive,inactive,inactive,inactive,inactive,inactive,inactive,inactive,inactive
C[C@@]12CCC[C@@](C)(C(=O)O)[C@H]1CC[C@@]13C[C@@H](CC[C@H]12)[C@](C)(O)C3,inactive,inactive,inactive,inactive,inactive,inactive,inactive,inactive,,inactive,inactive,inactive,inactive,inactive,,inactive,inactive,inactive,inactive,inactive
CC(=O)N[C@H](C)c1nc(/C=C/C=C/C(=O)CC2CC(=O)CC[C@]2(C)O)cs1 (stereo partly drawn),inactive,inactive,inactive,inactive,inactive,inactive,,inactive,inactive,inactive,inactive,inactive,inactive,inactive,inactive,inactive,inactive,inactive,inactive,inactive
CO[C@@H](C[C@@H](C)[C@@H](O)/C=C/C=C/CNC(=O)C(C)(C)[C@H](O)\C(C)=C/C=C\C=C\Cc1cnco1)[C@]1(O)[C@@H](C)C(=O)N(C)[C@@]12COC2=O,inactive,inactive,inactive,inactive,inactive,inactive,inactive,inactive,inactive,inactive,inactive,inactive,,inactive,inactive,inactive,inactive,inactive,,inactive
COc1ccc([C@@H]2c3cc4c(cc3C(=O)C(C)C2C)OCO4)cc1OC (stereo partly drawn),inactive,inactive,inactive,inactive,inactive,inactive,inactive,inactive,,inactive,inactive,inactive,,inactive,,7.67 µM (active),inactive,inactive,,inactive
